# According to the supplement of paper PMC10515830:
# Counter-ions that a name gives are not always drawn.
# Assays:
# Conditions in all cases: 10 µM; exposure time 6 h
# [1] = test system: Danio rerio larvae (5 dpf); test: difference in excitability vs DMSO (percentage points); higher = more excitable than DMSO
# Procedure, shortened: (§1)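 Wild-type 5 dpf zebrafish larvae in 96-well plates were given 100 µL egg water containing library compound at 10 µM final for 6 h. After 3 h of exposure, plates at 28.5 ℃ were photographed every 6 s during a 3-h programme of moving lines and 100 ms, 400Hz tones. Z-LaP Tracker (a DeepLabCut model) quantified each behaviour, averaged over 48 larvae per compound. Values are the compound mean minus the DMSO-vehicle control, in percentage points.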
# [2] = test system: Danio rerio larvae (5 dpf); test: difference in startle response vs DMSO (percentage points); higher = stronger startle than DMSO
# Procedure, shortened: as §1
# [3] = test system: Danio rerio larvae (5 dpf); test: difference in activity during first hour vs DMSO (percentage points); higher = more activity than DMSO
# Procedure, shortened: as §1
# [4] = test system: Danio rerio larvae (5 dpf); test: difference in habituation to acoustic stimuli vs DMSO (percentage points); higher = more habituation than DMSO
# Procedure, shortened: as §1
# [5] = test system: Danio rerio larvae (5 dpf); test: difference in combined optomotor response to red, green and blue moving lines vs DMSO (percentage points); higher = stronger optomotor response than DMSO
# Procedure, shortened: as §1
SMILES,difference in excitability [1],difference in startle response [2],difference in activity during first hour [3],difference in habituation to acoustic stimuli [4],difference [5]
C/C(=C\c1csc(C)n1)[C@@H]1C[C@@H]2O[C@]2(C)CCC[C@H](C)[C@H](O)[C@@H](C)C(=O)C(C)(C)[C@@H](O)CC(=O)N1 [Ixabepilone],0.28,-3.45,16.6,5.42,-1.72
FC(F)OC(Cl)C(F)(F)F (stereo not given) [Isoflurane],11.1,8.95,-15.9,-1.84,-13
O=C(Nc1c(Cl)cncc1Cl)c1ccc(OC(F)F)c(OCC2CC2)c1 [Roflumilast],18.7,-2.74,-14.9,-8.84,-5.57
Cc1ccc(C(=O)c2cc(O)c(O)c([N+](=O)[O-])c2)cc1 [Tolcapone],5.24,-9.07,8.3,-6.19,-0.989
CC(C(=O)O)c1cccc(Oc2ccccc2)c1 (stereo not given) [Fenoprofen (calcium salt hydrate)],5.22,0.479,-0.54,-2.86,-2.31
C#C[C@]1(O)CC[C@H]2[C@@H]3CCc4cc(O)ccc4[C@H]3CC[C@@]21C [Ethynyl Estradiol],3.58,-3.27,-24,-11,-17.5
CC(=O)OCC[N+](C)(C)C [Acetylcholine (chloride)],5.65,0.34,-8.36,2.23,-4.37
CCc1nc(N)nc(N)c1-c1ccc(Cl)cc1 [Pyrimethamine],12.2,1.26,9.34,-3.84,5.09
CCCCCOC(=O)Nc1nc(=O)n([C@@H]2O[C@H](C)[C@@H](O)[C@H]2O)cc1F [Capecitabine],-2.56,-2.24,-0.876,-0.579,-1.26
CC(C)(C)NC(=O)[C@H]1CC[C@H]2[C@@H]3CC[C@H]4NC(=O)C=C[C@]4(C)[C@H]3CC[C@]12C [Finasteride],11.1,3.35,10.8,-0.24,9
COc1c(C)c2c(c(O)c1C/C=C(\C)CCC(=O)OCCN1CCOCC1)C(=O)OC2 [Mycophenolate Mofetil],7.89,-4.66,-3.09,-2.74,1.02
CN1C(=O)CC(C)(c2ccccc2)C1=O (stereo not given) [Methsuximide],-3.21,8.76,7.45,4.76,10.3
CCCCCOc1ccc(-c2cc(-c3ccc(C(=O)N[C@H]4C[C@@H](O)[C@@H](O)NC(=O)[C@@H]5[C@@H](O)[C@@H](C)CN5C(=O)[C@H]([C@H](O)CC(N)=O)NC(=O)[C@H]([C@H](O)[C@@H](O)c5ccc(O)c(OS(=O)(=O)O)c5)NC(=O)[C@@H]5C[C@@H](O)CN5C(=O)[C@H]([C@@H](C)O)NC4=O)cc3)no2)cc1 [Micafungin (sodium salt)],-4.69,-8.33,19.8,-1.44,-1.06
CC=CC(=O)N(CC)c1ccccc1C [Crotamiton],0.486,3.97,-3.58,4.95,-3.13
C[N+](C)(C)CCOC(N)=O [Carbamoylcholine (chloride)],2.95,2.73,-0.038,1.09,1.31
Nc1nc2ccc(OC(F)(F)F)cc2s1 [Riluzole (hydrochloride)],12.7,-2.33,7.76,3.2,11.9
CC(C)(C)NCC(O)COc1cccc2c1CCC(=O)N2 (stereo not given) [Carteolol (hydrochloride)],4.97,-3.33,6.77,1.1,4.95
COC(=O)C1=C(C)NC(C)=C(C(=O)OC(C)C)C1c1cccc2nonc12 (stereo not given) [Isradipine],11.7,-10.9,-0.814,-7.82,-17.2
CCCN1CCCC[C@H]1C(=O)Nc1c(C)cccc1C [(-)-Ropivacaine (hydrochloride hydrate)],-4.41,-2.15,7.62,-1.06,1.37
CNC(=O)c1cc(Oc2ccc(NC(=O)Nc3ccc(Cl)c(C(F)(F)F)c3)c(F)c2)ccn1 [Regorafenib],20.9,-2.66,-3.38,-6.09,1.15
NCCS [Cysteamine (hydrochloride)],4.79,3.78,3.89,0.254,14.5
COCC1=C(C(=O)O)N2C(=O)[C@@H](NC(=O)/C(=N\OC)c3csc(N)n3)[C@H]2SC1 [Cefpodoxime],0.712,1.11,-0.401,-0.554,7.24
C[N+](C)(C)C[C@H](O)CC(=O)[O-] [L-Carnitine],-2.51,-2.46,8.51,4,3.58
CCOC(=O)[C@H](CCc1ccccc1)N[C@@H](C)C(=O)N1Cc2ccccc2C[C@H]1C(=O)O [Quinapril (hydrochloride)],-1.99,-2.06,12.4,-0.155,2.4
